NADH enzymes = inhibitors of PK/LDH coupling enzymes, profiling panel, artefact control, biochemical, MLSMR library | coupled PK/LDH NADH assays, four targets | IC50, µM (series often up to 10 µM), for the others: at the highest dose inhibition | 65,000 compounds, 0.02% hits;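 active means single-dose screening hits from any of four coupled enzyme assays that gave an IC50 when retested across doses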;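 further: the DPM-DC format reads NADH fluorescence rather than 340 nm absorbance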
Abs 340nm = compound light absorbance at 340 nm, profiling panel, artefact control, biochemical, MLSMR library, data from PS, PMK, MK assays | compound absorbance at 340 nm, fold over control | fold change at 10 µM | 65,000 tested, under 10 active | AID 708, 2007;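 active means at 10 µM dose, initial 340 nm absorbance at least 2 fold that of control wells; inactive means change under 2 fold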;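 further: initial absorbance extrapolated from kinetic A340 decline of NADH oxidation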
PMK inhibit = S. pneumoniae PMK inhibitors, primary screen, biochemical, mevalonate pathway, pilot trial included; inhibition, % at 10 µM; purified PMK, PK/LDH-coupled NADH absorbance 340 nm; 65,000 compounds, 0.49% hits;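 active means top-ranked compounds by inhibition in the single 10 µM screen, taking a fixed number of the strongest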;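 further: 0% = full reaction with DMSO carrier and 100% = background rate without enzyme reaction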
Autofluor 339 = intrinsic fluorescence of library compounds, ex339/em460 – biochemical, MLSMR library, data from DPM-DC assay, artefact control, profiling panel | fluorescence fold increase at 10 µM | AID 709, 2007 | 65,000 compounds, 5.5% hits | compound autofluorescence, ex339/em460 nm, NADH buffer; stronger effect = higher value; 1 = no-compound wells, NADH background;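 active means at 10 µM, mean starting fluorescence two-fold or more over control wells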;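 further: signal is the first read of a kinetic run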
DPM-DC inhibit = S. pneumoniae DPM-DC inhibitors, primary screen, biochemical, PK/LDH-coupled NADH fluorescence | purified DPM-DC | calls only at 10 µM | 65,000 compounds, 0.49% hits | AID 556, 2006;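 active means the 320 compounds with the highest percent inhibition in the single-dose primary screen, excluding strongly autofluorescent ones, cut at about 32% in these data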;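 further: kinetic rate of NADH fluorescence loss reporting ADP formed by the decarboxylase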
MK inhibit = S. pneumoniae MK inhibitors, primary screen, biochemical, PK/LDH-coupled NADH absorbance; purified MK, PK/LDH-coupled NADH absorbance 340 nm; inhibition, % at 10 µM; 65,000 compounds, 0.48% hits;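 active means ranked among the strongest by inhibition in the single 10 µM screen, a fixed top-ranked set picked for dose follow-up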
* hit, by the source's call; i = inactive; · = not tested or not shown; + = active, no number. Sampled rows, rich in hits. Any-hit rate of the full collection: about 6.3%.

SMILES	NADH enzymes	Abs 340nm	PMK inhibit	Autofluor 339	DPM-DC inhibit	MK inhibit
Cc1nc2c(C(=O)O)cnn2c(C)c1Cc1ccccc1F	13%	1	19	1.6	i	1
CC(=O)Nc1ccc(NS(=O)(=O)Cc2ccccc2)cc1	1%	1.1	4	1.1	i	0
CCOC(=O)CCc1c(C)c2ccc(OCC(=O)OC(C)C)cc2oc1=O	5%	1	6	3.7*	·	4
COc1ccc2c(C)c(C(=O)NCC(C)O)oc2c1OC (stereo not given)	10%	1.1	15	2.3*	·	4
COCc1cc(C)n(CC(=O)NC(C)c2ccccc2)c(=O)c1C#N (stereo not given)	9%	1.1	13	3.8*	·	5
CCOC(=O)N1CCC(NC(=O)c2cc3c(-c4ccc(Cl)cc4)nn(C)c3s2)CC1	8%	1.1	10	2.1*	·	6
CCc1nc(SCC(=O)N2CCCc3ccccc32)c2c(=O)n(C)c(=O)n(C)c2n1	2%	1	0	1.1	i	5
O=C(Cn1cnc2c(cnn2-c2ccc(Cl)cc2)c1=O)NCC1CCCO1 (stereo not given)	9%	0.98	22	1.1	i	6
Nc1nc2n(n1)C(c1cccs1)CC(c1ccc(F)cc1)N2 (stereo not given)	2%	1	6	1.1	i	1
CC(C)Cn1c2nc3ccccc3nc2c2c(=O)n(CCN3CCOCC3)cnc21	10%	1.1	9	3.5*	·	10
Cc1ccc2c(c1)c1c(n2CC(O)Cn2c(C)nc3ccccc32)C(=O)CCC1 (stereo not given)	16%	1.1	21	2*	·	11
C/C(=N\O)c1c(C)c2ccccc2n1C	4%	1	10	1.1	i	1
COc1ccc(CNCCNC(=O)c2ccco2)c(OC)c1OC	3%	1	7	1.1	i	1
CCCCc1ccc(C2C(C#N)=C(N)SC(N)=C2C#N)s1	4%	1	6	1.1	i	6
COc1ccccc1C(c1nnnn1C(C)(C)C)N1CCN(C(=O)c2ccco2)CC1 (stereo not given)	8%	1	13	1.1	i	10
CC(C)CC(C(=O)Nc1oc(-c2ccco2)c(-c2ccco2)c1C#N)N1C(=O)c2ccccc2C1=O (stereo not given)	2%	1.1	4	1.1	i	0
Cc1c(Br)cc(C(=O)OC2CCN(C)CC2)c(C)c1C	3%	1.1	6	1.1	i	3
CCc1ccc(-c2cn3nc(C)c(C)nc3n2)cc1	4%	1.1	0	2.3*	·	8
CCCn1c(-c2ccc(OC)cc2)nc2nc3ccccc3nc21	12%	1.2	17	2.1*	·	6
COc1cccc(OC)c1OCC(C)CNCC1CCCO1 (stereo not given)	17%	1	0	1.1	i	52*
COC(=O)COc1ccc2c(=O)c(Oc3ccccc3)c(C)oc2c1	4%	1	0	1.1	i	11
Cc1ccc(-c2nc3cc(NC(=O)C(C)C)ccc3o2)cc1C	3%	1	12	3*	·	4
CCOC(=O)c1cnn(-c2cc(C)c3ccccc3n2)c1N	6%	1.4	7	1.1	i	11
COC(=O)c1ccc(-c2nc3ccccc3o2)cc1	2%	1.1	3	4.6*	·	0
CCn1c(SCC(=O)Nc2ccc(NC(C)=O)cc2)nnc1C1CC1	10%	0.98	19	1.1	i	7
O=C(Nc1ccc2nc(-c3cccs3)c(-c3cccs3)nc2c1)N1CCOCC1	19%	1.1	9	2.5*	+	5
